# Measured values published in PubChem BioAssay.
# “And” between values parts separate entries of the source, which are not always exact repeats. Equal values may be shown once. Some compounds were tested as several samples or in several runs, with calls that do not always agree. The source made the active and inactive calls.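 How the source made its calls, unless noted: active means inhibition at or above 50% relative to wild type and mutant plate controls; inactive means inhibition below 50%.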
# Tests used:
# [1] = inhibitors of TNFa-induced NFkB p65 translocation, primary screen, imaging, HUVEC, MLSMR starter and 10KST1 sets (AID 438;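 active means inhibition above 20% together with a positive visual image hit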;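 further: compound added about 3h40 before a 20 min TNFalpha stimulation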;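 on inhibition: signal is the nuclear over cytoplasmic p65 intensity ratio per well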); conditions: HUVEC TNFa-induced p65 nuclear translocation; cell count: measured here: nuclei count (cytotoxicity indicator), at 2.08 µM; inhibition: at 2 µM, stronger effect = higher value, 0% TNFa-plus-vehicle, 100% no-TNFa wells
# [2] = reduction of polyQ htt aggregates in cells – imaging, exon1htt(103Q)mCFP cells, high-content imaging, primary screen (AID 483;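 active means visual image review flags a hit and inhibition of aggregation exceeds 20%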;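 further: compound exposure lasted 3 days before fixation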;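 on nuclei count: percent of the per-plate median nuclei count of sample wells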); conditions: exon1htt(103Q)mCFP cell line, aggregate imaging, at 2 µM; inhibition of aggregation: stronger effect = higher value; nuclei count: measured here: cell count, toxicity
# [3] = endothelial E-selectin expression blockers – imaging, HUVEC, immunofluorescence, MLSMR starter and 10KST1 sets, primary screen (AID 487;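 active means visually confirmed hit in the image check and inhibition above 20%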;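 on inhibition: signal is fraction of cell area covered by stained E-selectin grains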;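 on nuclei count: 100% = median nuclei count of all wells on the same plate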); conditions: HUVEC TNFalpha-induced E-selectin immunofluorescence imaging, at 2 µM; inhibition: stronger effect = higher value; nuclei count: measured here: cell number, toxicity
# [4] = Primary imaging screen for DUSP6 inhibitors that restore phospho-Erk in transfected HeLa cells, chemical complementation (AID 609;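 active means compounds giving at least 50% inhibition in the cell-based MKP-3 phosphatase rescue imaging test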;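 on inhibition: phospho-Erk level distribution per well compared with pooled transfected vehicle control wells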); conditions: HeLa MKP-3 transfected, phospho-Erk imaging KS statistic, at 10 µM, cells stimulated with TPA for 15 min
# [5] = biological target: Dual specificity protein phosphatase 6 (Homo sapiens) (UniProt Q16828); test: as above; conditions: HeLa MKP-3 transfected, phospho-Erk imaging KS statistic; at 10 µM; stronger effect = higher value; cells stimulated with TPA for 15 min
# [6] = biological target: Voltage-gated potassium channel subunit beta-2 (Rattus norvegicus) (UniProt P62483); test: inhibitors of rat Kvbeta2 reductase activity – biochemical, NADPH fluorescence, primary screen (AID 622;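 active means fluorescence slope higher than the sample average by over 3 SD, cut at about -0.22 in these data, passing the limit was not always enough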;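 further: slope of raw intensity against log time taken from 70 to 1610 s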); conditions: recombinant KvBeta, 4-cyanobenzaldehyde reduction, at 10 µM, stronger effect = higher value
# [7] = biological target: Voltage-gated potassium channel subunit beta-2 (Rattus norvegicus) (UniProt P62483); test: enhancers of rat Kvbeta2 NADPH turnover – biochemical, NADPH fluorescence, primary screen (AID 623;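 active means NADPH fluorescence slope more negative than the mean of all samples by about 3 SD, 99.7% confidence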;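 further: fluorescence intensity change per second fitted from 20 to 320 s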); conditions: Recombinant KvBeta, NADPH fluorescence decrease slope, 10 min; at 10 µM; stronger effect = lower value
# [8] = biological target: Alpha-2C adrenergic receptor (Homo sapiens) (UniProt P18825); test: compounds altering alpha2C-coupled GIRK flux – cell-based, HEK293 alpha2C/GIRK1/2, thallium flux, primary screen (AID 624;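 active means fluorescence slope after compound addition differing from the mean of all screened samples at 99.7% confidence, in either direction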;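 further: slope of fluorescence ratio to pre-addition baseline per second over 15 to 24 s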); conditions: thallium flux BTC fluorescence, at 10 µM, actives lie on both sides
# [9] = inhibitors of larval lipid processing in zebrafish, primary screen, whole organism, PED6 fluorescence, gall bladder and intestine (AID 686;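 active means a full or partial loss of lipid-probe fluorescence in the fish gall bladder, intestine or both, judged by eye; inactive means no fluorescence loss, or compound toxic to the fish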;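 further: larvae 5 to 7 days old with five fish per well; signal comes from phospholipase A2 cleavage of quenched PED6 carried via bile; overnight exposure to compound and PED6 before scoring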); conditions: Zebrafish larvae PED6 lipid processing, fluorescence scoring; screened at 20 µM (by protocol)
# [10] = loss of swimming-algae plug formation – whole organism, Chlamydomonas reinhardtii, WT vs cilia-less mutant, absorbance, 96-well, primary screen (AID 463189); conditions: Chlamydomonas reinhardtii gravitaxis, OD600 absorbance, 2 days; at 10 µM; stronger effect = higher value;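 further: 0% = wild type cc124 cells in DMSO and 100% = ciliumless bld1 mutant cells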
# [11] = blockers of RIG-like receptor reporter activation – cell-based, Sendai virus stimulus, luciferase, 10K MLSCN set, TLR/RLR signaling modifier project, primary screen (AID 602276;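 active means inhibition at or above 50% at 10 µM; inactive means inhibition below 50%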;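 further: firefly luciferase from ISG56 promoter only with Renilla not read in this screen; 0% = Sendai virus plus DMSO and 100% = medium plus DMSO without virus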); conditions: HEK293 RL24 IRF3 luciferase reporter, at 10 µM, stronger effect = higher value
# [12] = TLR3 IRF3 reporter activation blockers – cell-based, poly I:C stimulus, luciferase, 10K MLSCN set, primary screen (AID 602277;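 active means inhibition of the reporter signal at or above 50%; inactive means inhibition below 50%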); conditions: HEK293-TLR3 RL24 IRF3 luciferase reporter, at 10 µM, stronger effect = higher value
# [13] = measured here: cell density z-score
# [14] = measured here: nuclear c-Myc green intensity z-score
# [15] = measured here: nuclear pErk red intensity z-score, stronger effect = higher value
# Alpha-2C adrenergic receptor (Homo sapiens), sequence (P18825 whole entry, looked up): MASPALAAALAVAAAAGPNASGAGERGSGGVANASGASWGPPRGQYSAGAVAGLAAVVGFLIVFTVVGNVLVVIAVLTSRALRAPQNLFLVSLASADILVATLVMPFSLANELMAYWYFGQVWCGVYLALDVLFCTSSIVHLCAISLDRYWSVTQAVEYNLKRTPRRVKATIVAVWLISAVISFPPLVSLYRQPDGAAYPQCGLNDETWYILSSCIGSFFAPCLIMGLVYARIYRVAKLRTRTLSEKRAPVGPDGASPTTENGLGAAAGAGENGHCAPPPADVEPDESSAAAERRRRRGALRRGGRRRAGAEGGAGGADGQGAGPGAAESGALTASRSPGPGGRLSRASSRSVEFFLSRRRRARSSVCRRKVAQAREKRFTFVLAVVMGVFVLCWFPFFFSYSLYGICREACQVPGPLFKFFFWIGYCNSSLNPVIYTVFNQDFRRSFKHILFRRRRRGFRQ
# Voltage-gated potassium channel subunit beta-2 (Rattus norvegicus), sequence (P62483 whole entry, looked up): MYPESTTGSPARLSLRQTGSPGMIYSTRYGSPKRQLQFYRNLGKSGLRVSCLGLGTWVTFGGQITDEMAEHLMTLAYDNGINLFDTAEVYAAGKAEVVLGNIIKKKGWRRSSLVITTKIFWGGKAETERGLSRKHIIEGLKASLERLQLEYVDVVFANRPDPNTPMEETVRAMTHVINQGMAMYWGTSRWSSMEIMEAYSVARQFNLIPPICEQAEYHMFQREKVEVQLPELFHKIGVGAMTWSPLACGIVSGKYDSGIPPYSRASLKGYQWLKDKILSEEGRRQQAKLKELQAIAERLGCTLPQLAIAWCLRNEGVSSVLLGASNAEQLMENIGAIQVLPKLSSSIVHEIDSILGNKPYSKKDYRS
# Dual specificity protein phosphatase 6 (Homo sapiens), sequence (Q16828 whole entry, looked up): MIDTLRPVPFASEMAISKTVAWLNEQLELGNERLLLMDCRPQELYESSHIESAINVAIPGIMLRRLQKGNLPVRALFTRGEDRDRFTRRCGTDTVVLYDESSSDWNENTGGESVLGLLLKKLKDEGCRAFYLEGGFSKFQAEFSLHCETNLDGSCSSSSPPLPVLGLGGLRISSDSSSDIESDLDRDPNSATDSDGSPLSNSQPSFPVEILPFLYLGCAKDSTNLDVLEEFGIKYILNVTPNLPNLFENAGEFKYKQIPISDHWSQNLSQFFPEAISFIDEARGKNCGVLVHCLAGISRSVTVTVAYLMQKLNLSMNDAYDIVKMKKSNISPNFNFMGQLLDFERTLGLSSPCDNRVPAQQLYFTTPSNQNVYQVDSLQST
Structure (SMILES),cell count [1],inhibition [1],inhibition of aggregation [2],nuclei count [2],inhibition [3],nuclei count [3],"z-score [4, 13]","z-score [4, 14]","z-score [4, 15]",inhibition [5],fluorescence slope [6],NADPH fluorescence slope [7],slope [8],outcome [9],inhibition [10],inhibition [11],inhibition [12]
CC(O)Cn1cnc2c1c(=O)n(C)c(=O)n2C (stereo not drawn),541,-7% (inactive),11.8% (inactive),99.1%,-13.1% (inactive),128%,1.09,-0.569,-0.416,15.3% (inactive),-0.45 (inactive),-7.7e-05 (inactive),0.00504 (inactive),inactive,23.2% (inactive),12% (inactive),29.4% (inactive)
CN(C)CCC=C1c2ccccc2CCc2ccccc21,541,-3.1% (inactive),2.1% (inactive),107%,-17.7% (inactive),126%,0.892,-0.494,0.732,-0.493% (inactive),-0.449 (inactive),-6.5e-05 (inactive),0.00605 (inactive),inactive,6.87% (inactive) and 12.5% (inactive),-9.05% (inactive),51% (active)
CN1CCC(=C2c3ccccc3CC(=O)c3sccc32)CC1,641,5.3% (inactive),5.4% (inactive),97.7%,-56.9% (inactive),126%,2.91,0.175,-2.59,10.2% (inactive),-0.5 (inactive),-6.2e-05 (inactive),0.00525 (inactive),inactive,-11.3% (inactive) and 22.8% (inactive),-1.65% (inactive),51.2% (active)
CCC(NC(C)C)C(O)c1ccc(O)c2[nH]c(=O)ccc12 (stereo not drawn),682,-3% (inactive),-11.3% (inactive),109%,-80% (inactive),142%,0.193,0.138,0.273,13.3% (inactive),-0.49 (inactive),-3.3e-05 (inactive),0.00523 (inactive),inactive,23.9% (inactive),17.4% (inactive),45.8% (inactive)
CO[C@@]1(NC(=O)CSCC#N)C(=O)N2C(C(=O)O)=C(CSc3nnnn3C)CS[C@@H]21,632,-3.9% (inactive),3.8% (inactive),103%,-96.3% (inactive),143%,0.71,-0.314,-0.547,19.2% (inactive),-0.497 (inactive),-7e-05 (inactive),0.00536 (inactive),inactive,5.45% (inactive) and -4.17% (inactive),7.82% (inactive),28.6% (inactive)
O=C(O)Cc1cc(I)c(Oc2ccc(O)c(I)c2)c(I)c1,625,3.9% (inactive),12.4% (inactive),103%,-92% (inactive),123%,0.485,-0.133,0.686,8% (inactive),-0.541 (inactive),-4.1e-05 (inactive),0.00612 (inactive),inactive,22% (inactive),-15.1% (inactive),-273% (inactive)
NS(=O)(=O)c1cc2c(cc1Cl)NC(C(Cl)Cl)NS2(=O)=O (stereo not drawn),646,-8.4% (inactive),4.9% (inactive),109%,-57% (inactive),134%,-1.31,-0.533,1.7,-4.44% (inactive),-0.512 (inactive),-2e-05 (inactive),0.00475 (inactive),inactive,3.47% (inactive),13.9% (inactive),35.5% (inactive)
Nc1nc(Cl)nc2c1ncn2[C@@H]1O[C@H](CO)[C@@H](O)[C@H]1O,493,-14.6% (inactive),16.9% (inactive),88.7%,-20.3% (inactive),117%,0.919,0.297,-0.425,7.39% (inactive),-0.439 (inactive),2.4e-05 (inactive),0.00614 (inactive),inactive,13% (inactive),16.8% (inactive),39% (inactive)
COc1cccc(Cn2c(OCC3CCCO3)nc3c2c(=O)n(C)c(=O)n3C)c1 (stereo not drawn),411,-13.3% (inactive),1.3% (inactive),104%,-83.9% (inactive),153%,-0.111,0.171,0.516,-7.28% (inactive),-0.377 (inactive),-2.5e-05 (inactive),0.00528 (inactive),inactive,0.777% (inactive),17.3% (inactive),17.8% (inactive)
Oc1c(Cl)cc(Cl)cc1CNc1ccc(Br)cn1,580,-1.3% (inactive),-20.5% (inactive),108%,-9.9% (inactive),102%,-1.08,0.507,-0.618,-3.5% (inactive),-0.357 (inactive),1.5e-05 (inactive),0.00449 (inactive),inactive,-5.67% (inactive),17% (inactive),20.5% (inactive)
Fc1ccccc1-c1nc(NCCCN2CCOCC2)c2ccccc2n1,480,-0.7% (inactive),-2.8% (inactive),108%,-89.4% (inactive),130%,0.781,-1.18,-0.632,27.5% (inactive),-0.448 (inactive),-1.9e-05 (inactive),0.00649 (inactive),inactive,7.49% (inactive),-10.9% (inactive),-2.43% (inactive)
Cc1ccc(Cl)c(Nc2ccccc2C(=O)O)c1Cl,583,1.3% (inactive),12.3% (inactive),91.1%,-70.5% (inactive),95.9%,-0.43,-0.511,-0.695,-8.38% (inactive),-0.487 (inactive),-4.2e-05 (inactive),0.00556 (inactive),inactive,20.2% (inactive) and 61% (active),16.4% (inactive),40.3% (inactive)
Cc1[nH]nc2c1C(CCc1ccccc1)C(C#N)=C(N)O2 (stereo not drawn),561,-10% (inactive),-13.6% (inactive),111%,-14.6% (inactive),115%,-1.62,-1.48,1.34,-9.7% (inactive),-0.498 (inactive),-3.1e-05 (inactive),0.00364 (inactive),inactive,2.48% (inactive),-8.58% (inactive),2.77% (inactive)
C[C@]12C=CC(=O)C=C1CC[C@@H]1[C@@H]2[C@@H](O)C[C@@]2(C)[C@H]1CC[C@]2(O)C(=O)COC(=O)CCC(=O)O,671,-6.3% (inactive),6.5% (inactive),85.8%,-27.3% (inactive),120%,1.3,0.17,-0.0671,19.2% (inactive),-0.471 (inactive),-8e-05 (inactive),0.00574 (inactive),inactive,15.8% (inactive),6.58% (inactive),46.6% (inactive)
OC(CCCN1CCC(O)(c2ccc(Cl)cc2)CC1)c1ccc(F)cc1 (stereo not drawn),686,-2.4% (inactive),-13.4% (inactive),116%,-82.7% (inactive),118%,1.1,0.439,-0.848,14.6% (inactive),-0.468 (inactive),-6.6e-05 (inactive),0.00402 (inactive),inactive,20.5% (inactive),12.8% (inactive),40.2% (inactive)
CC(=O)Nc1nnc(S(N)(=O)=O)s1,660,-4.8% (inactive),-0.3% (inactive),93.8%,-29.7% (inactive),122%,-0.588,-1.08,0.272,13.3% (inactive),-0.462 (inactive),-6.7e-05 (inactive),0.0054 (inactive),active; no signal in intestine only,0.808% (inactive) and -5.65% (inactive),-14.2% (inactive),1.99% (inactive)
Nc1ccc(S(=O)(=O)NC(=O)c2ccccc2)cc1,544,2.5% (inactive),17.5% (inactive),94.6%,-116% (inactive),110%,-1.45,0.254,0.397,14.6% (inactive),-0.517 (inactive),-5.5e-05 (inactive),0.00537 (inactive),inactive,5.05% (inactive),21.8% (inactive),34.4% (inactive)
CO[C@H]1C=CO[C@@]2(C)Oc3c(C)c(O)c4c(O)c(c(C=NN5CCN(C)CC5)c(O)c4c3C2=O)NC(=O)C(C)=CC=C[C@H](C)[C@H](O)[C@@H](C)[C@@H](O)[C@@H](C)[C@H](OC(C)=O)[C@@H]1C,652,-3.9% (inactive),-21% (inactive),108%,-93.2% (inactive),125%,-0.406,1.71,0.381,13.3% (inactive),-0.556 (inactive),4.3e-06 (inactive),0.00466 (inactive),inactive,10.8% (inactive),33.7% (inactive),49.7% (inactive)
COc1ccc(OC)c(C2C(C#N)=C(N)Oc3cc(C)[nH]c(=O)c32)c1 (stereo not drawn),544,-31.7% (inactive),19.9% (inactive),88.9%,-48.5% (inactive),122%,-0.908,-1.31,-0.529,-7.86% (inactive),-0.536 (inactive),-5e-05 (inactive),0.00618 (inactive),inactive,15.7% (inactive),13.1% (inactive),-12.4% (inactive)
